Data as given in ChEMBL document CHEMBL4513216, “Probing the Open Global Health Chemical Diversity Library for Multistage-Active Starting Points for Next-Generation Antimalarials” (ACS Infect Dis, 2020).
In all, about 69,000 compounds went through this assay and about 8,600 (12%) showed an effect of 50% or more. For the sample, strong results were picked, then their nearest neighbours and some compounds at random.

test system: Plasmodium berghei; assay: Screen against P. berghei liver stage (PbLuc), transformed with Luciferase, at 10uM; type: functional, HepG2; conditions: tested at 10 uM

Row | SMILES | INHIBITION
1 | CCCN1CCC(c2cc(CCOc3ccc(C(F)(F)F)cc3)[nH]n2)C1 (stereo not given) | 58%
2 | Cc1ccc(C(=O)NCC(C)Cn2cccn2)c(=O)[nH]1 (stereo not given) | 58.5%
3 | CC(=O)NC[C@]1(O)CCN(C(=O)c2ccc(C)c(F)c2)C[C@H]1O | -7.79%
4 | CN(C)C[C@H]1CC[C@@H](Cc2ccc3c(cnn3C)c2)O1 | 32.4%
5 | CCNC(=O)c1cc2n(n1)CCCO2 | 9.41%
6 | CC(=O)NCCCC(=O)N1CCc2[nH]c(-c3ccccc3)nc2C1 | 35.8%
7 | Cc1[nH]c2ccc(CNc3cc(C(N)=O)ccn3)cc2c1C | 16.9%
8 | COC1CCCN(Cc2cc(O)c3cc(C)cc(C)c3n2)C1 (stereo not given) | 61.2%
9 | O=C(C1CCC1)N1C[C@@H](c2ccsc2)[C@@H]2CN(C3CCCC3)CC[C@@H]21 | 5.34%
10 | CCCNC(=O)Nc1cccc2c1CCN(S(C)(=O)=O)C2 | -9.48%
11 | CC(=O)N1CCCCC12CCCN(Cc1ccco1)C2 (stereo not given) | 28.4%
12 | O=C(c1cc(-c2cn[nH]c2)nc2ccc(F)cc12)N1CCSCC1 | 51.8%
13 | N#Cc1ccsc1NC(=O)CN1CCn2c(nnc2C2CC2)C1 | 23.4%
14 | Cn1cc(C(=O)NCc2cncc3c2CCN(CC2CC2)C3)cn1 | 28.5%
15 | CCN1CC2(CC1=O)CN(Cc1ccc(C)o1)CCN(C(=O)C(C)C)C2 (stereo not given) | 42.5%
16 | OC1(CNCCSc2ccccn2)CNCCOC1 (stereo not given) | 67.2%
17 | Cn1c2c(ccc1=O)CC(NC(=O)c1ccsc1)CC2 (stereo not given) | 49.4%
18 | COc1ccc2nnc(CCC(=O)NCc3cccn3C)n2n1 | 9.57%
19 | COc1ccc(Oc2cncc(C3CCCN3C(C)=O)n2)cc1 (stereo not given) | -3.98%
20 | Cc1nc(C)c(S(=O)(=O)NC(=O)c2cccs2)s1 | 22.8%
21 | CC(=O)N1CCN(c2cc(C3CN(C(C)=O)CCO3)nc(C)n2)CC1 (stereo not given) | 29.2%
22 | Cc1nn(C)cc1C(C)Nc1ncnc2sccc12 (stereo not given) | 27.5%
23 | Cn1cc(CN2CCCC3(CCN(c4nncs4)C3)C2)cn1 (stereo not given) | 22.4%
24 | CN1CC(=O)N(c2ccccc2)CC12CCN(CC1CCOCC1)C2 (stereo not given) | -11.2%
25 | CCN(Cc1cccnc1)C1CCN(c2ccccc2)C1=O (stereo not given) | -2.27%
26 | Cc1ccc2c(c1)Oc1ncccc1C(=O)N2 | 48.2%
27 | CN1CCCc2cc(CNC(=O)c3ccc(-n4cnnc4)cc3)ccc21 | 37.4%
28 | CCCc1n[nH]c(C2CN(C(=O)CCn3nc(C)cc3C)CCO2)n1 (stereo not given) | 34.6%

Row | SMILES | INHIBITION
29 | CCc1nc2ccccc2n1C(CC)C(=O)N(C)Cc1noc(C)n1 (stereo not given) | 31.1%
30 | CCc1ccc(CN2CCc3ncnc(N4CCOCC4)c3CC2)o1 | 12.7%
31 | O=C1NC(c2cnc(C3CCC3)s2)Nc2ncccc21 (stereo not given) | -44.2%
32 | CN(CC(=O)N1CCCC1c1noc(C2CC2)n1)Cc1ccccc1 (stereo not given) | 23.7%
33 | COc1ccccc1CN(C)c1nc2c(cnn2C)c(=O)[nH]1 | 27.9%
34 | COC(=O)C(c1ccccc1)N(C)C(=O)c1ccnc(C)n1 (stereo not given) | 23.7%
35 | Cc1ccc(-n2cc(C(=O)NCC(C)Cn3cccn3)nn2)cc1 (stereo not given) | 27.6%
36 | CCC(=O)N1CCN(C)C(=O)C(Cc2ccccc2-c2cccs2)C1 (stereo not given) | 22%
37 | COCc1ncc(CN2CCC3(CCC(=O)N(CC(C)O)C3)CC2)cn1 (stereo not given) | 55.2%
38 | CC(C)(C)c1cc(NC(=O)CN2CCC(N3CCNC3=O)CC2)on1 | 3.73%
39 | O=C(NCC1CC[C@@]2(CNCCOC2)O1)c1cnccn1 (stereo not given in full) | 5.36%
40 | CC(OCC1CC1)C(=O)Nc1nccn1Cc1ccccc1 (stereo not given) | 44.7%
41 | CCCC(=O)N1CCOC2(COCCN(CC(=O)NC)C2)C1 (stereo not given) | 3.25%
42 | N#Cc1ccc(S(=O)(=O)NC(=O)c2csc(-c3ccco3)n2)cc1 | 54.3%
43 | Cc1nc(N2CCC(O)(c3ccc(F)cc3)CC2)c2c(C)nn(C)c2n1 | 51.2%
44 | CC(C)c1ccc(CN2CCC3(CCCN(c4nncs4)C3)C2)cc1 (stereo not given) | 60.4%
45 | COc1ccc(-c2nccnc2C2CCN(C(C)=O)CC2)cc1 | 40.9%
46 | Cc1cc(NC(=O)NC2CCN(C(C)C)CC2)c2ncccc2c1 | 70.5%
47 | Cn1cc(CN(Cc2ccccn2)Cc2ccccc2Cl)cn1 | -10.4%
48 | COc1ccccc1[C@@H]1CN(Cc2ccc3nsnc3c2)C[C@H]1C(=O)O | 68.2%
49 | c1ccc(Oc2nccc3occc23)c(CN2CCCCC2)c1 | 48.8%
50 | CC(NC(=O)COc1ccccc1Cl)c1nnc2n1CCC2 (stereo not given) | -40.7%
51 | CN(Cc1ccccc1)S(=O)(=O)N1C[C@H](C2CC2)[C@@H](N)C1 | -43.1%
52 | O=C(Cn1cnc2ccsc2c1=O)c1ccc2c(c1)OCCO2 | -73.1%
53 | CCOCCCNC(=O)CN(c1ccc(F)c(F)c1)S(C)(=O)=O | 43.3%
54 | COCCN1CCN(c2ncnc3nc(C)cc(C)c23)CC1 | -14.1%
55 | CCc1nc(CN(CC(N)=O)C(C)C)cs1 | 22.5%
